Results reported in PubChem BioAssay AID743149 (Broad Institute, 2013).
Entries with a potency or affinity are not part of this list. A number with no mark means an inactive call. How the calls were made is not given here.

Assay: OV-90 cell viability loss – plate reader, dry powder, SA8, PAX8 inhibitor project, dose response (AID 743149)
Settings: OV-90 ovarian cancer cells; series mostly up to 35 µM; activity change, negative = cytotoxicity: at the top concentration

Compound | activity change, negative = cytotoxicity
COc1ccccc1C#Cc1ccc([C@@H]2[C@@H](C#N)N(C(=O)C3CCCCC3)[C@H]2CO)cc1 | -6.03%
O=C1/C(=C/c2ccccc2F)SC(=S)N1CC(=O)N1CCCCC1c1cccnc1 (stereo unspecified) | -23% [at 50 µM]
C[C@H](CO)N1C[C@H](C)[C@H](CN(C)C(=O)Nc2ccc(-c3cccs3)cc2)OCc2cnnn2CCCC1=O | 24.2%
O=C1/C(=C/c2cccc(Br)c2)SC(=S)N1CCC(=O)N(CCO)c1ccccc1 | -27% [at 50 µM]
N#C[C@@H]1[C@@H](c2ccc(C#Cc3ccccc3F)cc2)[C@H](CO)N1C(=O)C1CCCCC1 | -43.7%
COc1cccc(C#Cc2ccc([C@@H]3[C@H](C#N)N(C(=O)c4ccccn4)[C@H]3CO)cc2)c1 | -24.5%
COCC(=O)N1[C@H](CO)[C@H](c2ccc(-c3cccnc3)cc2)[C@@H]1C#N | 13.5%
N#C[C@H]1[C@@H](c2ccc(C#Cc3cccc(F)c3)cc2)[C@@H](CO)N1C(=O)C1CCCC1 | 10.2%
C[C@H](CO)N1C[C@H](C)[C@@H](CN(C)Cc2ccc(-c3ccccc3)cc2)Oc2ccc(NC(=O)C3CC3)cc2CC1=O | 1.99%
O=C(NCCc1ccccc1)c1ccc2c(c1)OCCCO2 | -8.48% [at 50 µM]
C[C@@H]1CN([C@H](C)CO)C(=O)CCCn2cc(nn2)CO[C@H]1CN(C)C(=O)Nc1ccc(-c2cccs2)cc1 | 18%
C[C@H](CO)N1C[C@H](C)[C@@H](CN(C)S(=O)(=O)c2ccc(Cl)cc2)OCCCC[C@H](C)Oc2ccc(NS(=O)(=O)c3ccccc3)cc2C1=O | -43.1%
COc1ccc(S(=O)(=O)Nc2ccc3c(c2)CC(=O)N([C@@H](C)CO)C[C@@H](C)[C@@H](CN(C)Cc2ccc(-c4ccccc4)cc2)O3)cc1 | -6.31%
Cc1ccc(S(=O)(=O)Nc2ccc3c(c2)C(=O)N([C@H](C)CO)C[C@@H](C)[C@H](CN(C)Cc2ccc(C(F)(F)F)cc2)OCCCC[C@H](C)O3)cc1 | -30.4%
COc1cccc(C#Cc2ccc([C@@H]3[C@@H](C#N)N(C(=O)C4CCCCC4)[C@H]3CO)cc2)c1 | -11.9%
CCN(CC(=O)Nc1c(F)cccc1F)C(=O)c1cc(S(=O)(=O)N(C)C)ccc1N1CCCC1 | 8.98% [at 50 µM]

Compound | activity change, negative = cytotoxicity
O=C1/C(=C/c2ccccc2)SC(=S)N1CC(=O)N1CCCCC1c1cccnc1 (stereo unspecified) | 36.8% [at 50 µM]
N#C[C@H]1[C@@H](c2ccc(C3=CCCC3)cc2)[C@@H](CO)N1C(=O)NC1CCCCC1 | 6.36%
O=C(CN1C(=O)c2ccccc2S1(=O)=O)c1ccccc1Cl | 3.21% [at 50 µM]
N#C[C@@H]1[C@H](c2ccc(C#CC3CCCC3)cc2)[C@H](CO)N1C(=O)Nc1ccc(F)cc1 | -2.68%
O=C(Nc1ccc(OCC(F)(F)C(F)F)c(C(F)(F)F)c1)c1ccccc1O | 14.1% [at 50 µM]
O=C(C[C@H]1CC[C@H]2[C@@H](COC[C@@H](O)CN2S(=O)(=O)c2cccc(Cl)c2)O1)Nc1ccc(-c2ccccc2)cc1 | -8.29%
C[C@H](CO)N1C[C@H](C)[C@@H](CN(C)Cc2ccc(-c3ccccc3)cc2)Oc2ccc(NS(=O)(=O)c3ccccc3)cc2CC1=O | -47.5%
CCCC#Cc1ccc([C@H]2[C@@H](CO)N(C(=O)C3CCCCC3)[C@H]2C#N)cc1 | -38.6%
C[C@H](CO)N1C[C@H](C)[C@@H](CN(C)S(=O)(=O)c2ccc(-c3ccccc3)cc2)OCc2cn(nn2)CCCC1=O | 14.8%
N#C[C@@H]1[C@@H](c2ccc(C3=CCCCC3)cc2)[C@@H](CO)N1C(=O)NC1CCCCC1 | 6.88%
CCCC#Cc1ccc([C@@H]2[C@@H](C#N)N(S(=O)(=O)c3cccc(F)c3)[C@H]2CO)cc1 | 2.97%
COc1cccc(C#Cc2ccc([C@H]3[C@@H](CO)N(C(=O)C4CCCC4)[C@H]3C#N)cc2)c1 | -21.9%
Cc1ccccc1OCC(=O)Nc1cccc(C(=O)O)c1 | 22.8% [at 50 µM]
C[C@@H]1CN([C@H](C)CO)C(=O)CCCn2nncc2CO[C@H]1CN(C)Cc1ccc(Oc2ccccc2)cc1 | -0.398%
O=C(CN1C(=O)c2ccccc2S1(=O)=O)c1ccc(Cl)cc1Cl | 31.7% [at 50 µM]
